Consider 8 sequences from PMC7862700, “An all-to-all approach to the identification of sequence-specific readers for epigenetic DNA modifications on cytosine”.

Common to all, as to assay: DAPPL (digital affinity profiling via proximity ligation, sequencing); 10 mM Tris-HCl pH 7.5, 50 mM NaCl, 1 mM DTT, 4% glycerol, room temperature, 30 min; GST-TFs on glutathione beads, 16-mer random dsDNA library, 0.1% formaldehyde crosslink after washing; high values mean tight binding
One test has as its target T1, FEV (Homo sapiens, UniProt Q99581 1-238).
T1 sequence: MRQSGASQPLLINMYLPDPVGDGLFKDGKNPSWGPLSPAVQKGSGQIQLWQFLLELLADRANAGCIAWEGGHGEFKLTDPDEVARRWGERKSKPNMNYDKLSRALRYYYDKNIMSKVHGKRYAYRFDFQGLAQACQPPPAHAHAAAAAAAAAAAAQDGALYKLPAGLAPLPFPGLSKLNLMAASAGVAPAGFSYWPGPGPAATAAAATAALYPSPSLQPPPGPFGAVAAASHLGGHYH
The following applies: protein: recombinant; tags: N-terminal GST; dsDNA, one strand shown. In short, it runs like this: (§1)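 Yeast served to express human transcription factors as GST fusions, which were then captured on glutathione beads and labelled with DNA barcodes. Pooled with a tag-only sample, they were incubated with 200 nmole of a 16-mer random double-stranded DNA library for 30 min at room temperature in Tris/NaCl/DTT/glycerol buffer, washed, crosslinked with 0.1% formaldehyde, ligated by proximity, amplified by PCR and sequenced. Dividing each hexamer's read frequency for a factor by its frequency for the tag-only sample gives the binding signal.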

Another test has as its target ETV5 (Homo sapiens, UniProt P41161 1-510). The following applies: protein: recombinant; tags: N-terminal GST; dsDNA, one strand shown. In short, it runs like this: as §1
Another test deals with HSF1 (Homo sapiens, UniProt Q00613 1-529). Conditions: protein: recombinant; tags: N-terminal GST; chain copies: 3; dsDNA, one strand shown. A digest of the protocol:
as §1

The target in a further test is T2, SPIC (Homo sapiens, UniProt Q8N5J4 1-248).
T2 sequence: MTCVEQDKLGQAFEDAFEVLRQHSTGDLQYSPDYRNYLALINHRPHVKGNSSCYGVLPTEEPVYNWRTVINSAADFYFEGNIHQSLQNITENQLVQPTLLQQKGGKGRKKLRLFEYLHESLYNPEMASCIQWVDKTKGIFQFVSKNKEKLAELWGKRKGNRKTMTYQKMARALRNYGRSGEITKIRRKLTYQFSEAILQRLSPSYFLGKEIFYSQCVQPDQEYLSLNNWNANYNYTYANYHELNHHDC
The following applies: protein: recombinant; tags: N-terminal GST; dsDNA, one strand shown. A digest of the protocol: as §1

A further test deals with ELF4 (Homo sapiens, UniProt Q99607 1-663). The following applies: protein: recombinant; tags: N-terminal GST; dsDNA, one strand shown. A digest of the protocol:
as §1

The target of a further test is T3, ELK4 (Homo sapiens, UniProt P28324-2 1-405).
T3 sequence: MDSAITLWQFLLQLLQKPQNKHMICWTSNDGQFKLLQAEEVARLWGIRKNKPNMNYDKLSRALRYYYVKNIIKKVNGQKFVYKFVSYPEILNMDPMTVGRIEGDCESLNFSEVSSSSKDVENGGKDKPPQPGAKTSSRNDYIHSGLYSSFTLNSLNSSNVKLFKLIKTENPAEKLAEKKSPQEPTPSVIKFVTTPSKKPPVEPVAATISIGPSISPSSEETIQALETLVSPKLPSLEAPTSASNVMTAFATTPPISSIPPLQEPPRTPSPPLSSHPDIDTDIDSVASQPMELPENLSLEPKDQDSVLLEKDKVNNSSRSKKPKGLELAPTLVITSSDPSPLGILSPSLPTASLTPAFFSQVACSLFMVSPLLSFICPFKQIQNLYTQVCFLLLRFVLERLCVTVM
Conditions: protein: recombinant; tags: N-terminal GST; dsDNA, one strand shown. In short, it runs like this: as §1

Another test deals with T4, ETV2 (Homo sapiens, UniProt O00321 1-342).
T4 sequence: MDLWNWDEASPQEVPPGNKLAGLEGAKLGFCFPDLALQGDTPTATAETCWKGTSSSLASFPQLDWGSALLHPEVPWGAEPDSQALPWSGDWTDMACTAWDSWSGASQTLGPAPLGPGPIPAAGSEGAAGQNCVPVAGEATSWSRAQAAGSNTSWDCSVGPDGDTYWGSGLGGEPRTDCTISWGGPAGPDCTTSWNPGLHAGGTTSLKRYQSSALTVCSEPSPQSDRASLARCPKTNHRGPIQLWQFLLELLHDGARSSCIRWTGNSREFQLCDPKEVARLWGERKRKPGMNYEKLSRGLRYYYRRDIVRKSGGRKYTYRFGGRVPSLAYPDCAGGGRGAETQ
Conditions: protein: recombinant; tags: N-terminal GST; dsDNA, one strand shown. A digest of the protocol: as §1

The next test concerns the target T5, ELF3 (Homo sapiens, UniProt P78545 1-371).
T5 sequence: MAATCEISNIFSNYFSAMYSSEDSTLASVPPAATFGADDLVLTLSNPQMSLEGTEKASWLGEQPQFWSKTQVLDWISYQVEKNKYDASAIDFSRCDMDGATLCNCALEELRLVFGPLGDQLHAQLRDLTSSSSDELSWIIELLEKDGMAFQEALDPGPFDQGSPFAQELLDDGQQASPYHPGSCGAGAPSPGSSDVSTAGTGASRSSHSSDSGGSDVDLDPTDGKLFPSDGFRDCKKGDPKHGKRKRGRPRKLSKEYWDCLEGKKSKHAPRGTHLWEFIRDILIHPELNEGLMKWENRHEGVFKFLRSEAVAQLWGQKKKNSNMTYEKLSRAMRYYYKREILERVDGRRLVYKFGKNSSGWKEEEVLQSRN
The following applies: protein: recombinant; tags: N-terminal GST; dsDNA, one strand shown. In short, it runs like this: as §1

For the next test, the target named is CRX (Homo sapiens, UniProt O43186 1-299). The following applies: protein: recombinant; tags: N-terminal GST; dsDNA, one strand shown. In short, it runs like this:
as §1

For the next test, the target named is ETV1 (Homo sapiens, UniProt P50549 1-477). The following applies: protein: recombinant; tags: N-terminal GST; dsDNA, one strand shown. A digest of the protocol: as §1
Chain of ETV1 (P50549 whole entry): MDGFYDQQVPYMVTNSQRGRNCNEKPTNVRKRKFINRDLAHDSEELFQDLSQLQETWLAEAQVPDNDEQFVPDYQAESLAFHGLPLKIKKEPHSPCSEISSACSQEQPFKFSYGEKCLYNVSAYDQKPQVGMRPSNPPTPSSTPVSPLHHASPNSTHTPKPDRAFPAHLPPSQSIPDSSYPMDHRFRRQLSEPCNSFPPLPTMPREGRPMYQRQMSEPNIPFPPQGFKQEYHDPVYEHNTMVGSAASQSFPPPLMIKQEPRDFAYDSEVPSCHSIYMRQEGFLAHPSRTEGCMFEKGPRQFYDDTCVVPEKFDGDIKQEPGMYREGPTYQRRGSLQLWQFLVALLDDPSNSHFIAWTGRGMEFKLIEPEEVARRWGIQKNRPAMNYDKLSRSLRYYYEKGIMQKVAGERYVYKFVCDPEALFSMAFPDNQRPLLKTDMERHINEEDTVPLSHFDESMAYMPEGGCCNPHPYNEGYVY

Chain of ETV5 (P41161 whole entry): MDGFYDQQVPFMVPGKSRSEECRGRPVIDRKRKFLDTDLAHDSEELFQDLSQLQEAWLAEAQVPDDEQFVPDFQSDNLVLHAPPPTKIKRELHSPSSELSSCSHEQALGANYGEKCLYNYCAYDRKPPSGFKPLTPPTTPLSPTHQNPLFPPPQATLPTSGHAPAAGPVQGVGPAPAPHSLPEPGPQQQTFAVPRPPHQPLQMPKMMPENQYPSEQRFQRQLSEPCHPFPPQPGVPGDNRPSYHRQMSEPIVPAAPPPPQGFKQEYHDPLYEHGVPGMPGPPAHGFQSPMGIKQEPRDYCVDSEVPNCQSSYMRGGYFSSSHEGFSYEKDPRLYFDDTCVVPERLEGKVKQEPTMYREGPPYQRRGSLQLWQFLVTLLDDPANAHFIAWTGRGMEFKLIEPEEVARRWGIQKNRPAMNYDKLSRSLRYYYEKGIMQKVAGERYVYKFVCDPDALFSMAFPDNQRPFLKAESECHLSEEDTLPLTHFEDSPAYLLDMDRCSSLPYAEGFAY
Chain of CRX (O43186 whole entry): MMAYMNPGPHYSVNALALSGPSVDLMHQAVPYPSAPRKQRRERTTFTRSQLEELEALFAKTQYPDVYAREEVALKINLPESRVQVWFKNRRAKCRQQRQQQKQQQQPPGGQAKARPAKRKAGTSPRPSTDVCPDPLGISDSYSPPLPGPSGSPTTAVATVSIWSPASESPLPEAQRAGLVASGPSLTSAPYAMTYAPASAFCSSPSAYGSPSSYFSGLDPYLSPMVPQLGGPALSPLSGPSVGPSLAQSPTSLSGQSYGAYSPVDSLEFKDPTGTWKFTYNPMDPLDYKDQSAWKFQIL
Chain of ELF4 (Q99607 whole entry): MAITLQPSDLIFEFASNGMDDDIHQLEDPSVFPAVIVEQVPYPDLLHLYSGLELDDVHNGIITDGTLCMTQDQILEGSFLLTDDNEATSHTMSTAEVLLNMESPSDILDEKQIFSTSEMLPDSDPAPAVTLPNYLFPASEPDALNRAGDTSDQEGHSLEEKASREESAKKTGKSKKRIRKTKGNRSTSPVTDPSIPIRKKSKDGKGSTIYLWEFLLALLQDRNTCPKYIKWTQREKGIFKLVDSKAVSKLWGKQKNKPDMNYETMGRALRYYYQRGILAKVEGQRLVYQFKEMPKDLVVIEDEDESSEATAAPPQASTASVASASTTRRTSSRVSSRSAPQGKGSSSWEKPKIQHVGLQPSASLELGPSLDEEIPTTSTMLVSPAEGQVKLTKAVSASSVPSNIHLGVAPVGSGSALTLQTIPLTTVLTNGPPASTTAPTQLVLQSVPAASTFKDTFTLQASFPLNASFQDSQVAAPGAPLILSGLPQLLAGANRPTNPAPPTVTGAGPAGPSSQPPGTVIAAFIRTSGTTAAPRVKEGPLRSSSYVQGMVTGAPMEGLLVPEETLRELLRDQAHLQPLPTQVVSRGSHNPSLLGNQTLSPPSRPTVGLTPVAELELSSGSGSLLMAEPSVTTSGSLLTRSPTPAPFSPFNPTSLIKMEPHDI
Chain of HSF1 (Q00613 whole entry): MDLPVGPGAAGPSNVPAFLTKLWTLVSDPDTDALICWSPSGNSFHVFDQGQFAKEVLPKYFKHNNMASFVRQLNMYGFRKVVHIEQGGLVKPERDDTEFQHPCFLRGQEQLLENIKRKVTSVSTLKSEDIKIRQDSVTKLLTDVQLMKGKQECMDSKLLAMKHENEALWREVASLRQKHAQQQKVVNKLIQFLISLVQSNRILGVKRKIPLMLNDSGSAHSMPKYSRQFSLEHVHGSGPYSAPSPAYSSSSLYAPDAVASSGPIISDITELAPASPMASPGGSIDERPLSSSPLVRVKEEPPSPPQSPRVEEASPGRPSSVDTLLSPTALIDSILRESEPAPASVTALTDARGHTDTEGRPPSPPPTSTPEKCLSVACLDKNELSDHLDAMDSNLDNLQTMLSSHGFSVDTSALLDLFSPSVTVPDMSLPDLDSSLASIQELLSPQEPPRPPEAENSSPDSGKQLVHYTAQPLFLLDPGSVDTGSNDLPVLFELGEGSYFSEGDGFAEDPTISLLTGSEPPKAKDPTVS

Regarding TTCCAA, the binding signal is 1.26 fold enrichment (6-mer frequency, TF over GST control) with FEV; 1.18 fold enrichment (6-mer frequency, TF over GST control) with ETV5; 1.47 fold enrichment (6-mer frequency, TF over GST control) in the test with HSF1; 1.31 fold enrichment (6-mer frequency, TF over GST control) with SPIC; 1.27 fold enrichment (6-mer frequency, TF over GST control) with ELF4; 1.31 fold enrichment (6-mer frequency, TF over GST control) in the test with ELK4. In addition, the binding signal with ETV2 was 1.29 fold enrichment (6-mer frequency, TF over GST control); in the test with ELF3 it was 1.16 fold enrichment (6-mer frequency, TF over GST control); with CRX, 1.39 fold enrichment (6-mer frequency, TF over GST control); in the test with ETV1, 1.21 fold enrichment (6-mer frequency, TF over GST control).

As to CTAACA, the binding signal with FEV is 1.2 fold enrichment (6-mer frequency, TF over GST control); with ETV5, 1.26 fold enrichment (6-mer frequency, TF over GST control); with HSF1, 1.08 fold enrichment (6-mer frequency, TF over GST control); with SPIC it was 1.26 fold enrichment (6-mer frequency, TF over GST control); in the test with ELF4, 1.2 fold enrichment (6-mer frequency, TF over GST control); with ELK4 it was 1.17 fold enrichment (6-mer frequency, TF over GST control). Further, the binding signal is 1.21 fold enrichment (6-mer frequency, TF over GST control) with ETV2; 1.28 fold enrichment (6-mer frequency, TF over GST control) with ELF3; 1.2 fold enrichment (6-mer frequency, TF over GST control) with CRX; 1.15 fold enrichment (6-mer frequency, TF over GST control) with ETV1.

In the case of ATACGA, the binding signal was 1.16 fold enrichment (6-mer frequency, TF over GST control) with FEV; 1.17 fold enrichment (6-mer frequency, TF over GST control) with ETV5; 1.22 fold enrichment (6-mer frequency, TF over GST control) with HSF1; 1.01 fold enrichment (6-mer frequency, TF over GST control) with SPIC; 1.21 fold enrichment (6-mer frequency, TF over GST control) in the test with ELF4; 1.08 fold enrichment (6-mer frequency, TF over GST control) with ELK4. Besides, the binding signal with ETV2 is 1.05 fold enrichment (6-mer frequency, TF over GST control); with ELF3, 1.08 fold enrichment (6-mer frequency, TF over GST control); with CRX it was 1.17 fold enrichment (6-mer frequency, TF over GST control); with ETV1 it was 1.19 fold enrichment (6-mer frequency, TF over GST control).

For TCTCGA, the binding signal with FEV is 1.23 fold enrichment (6-mer frequency, TF over GST control); in the test with ETV5, 1.4 fold enrichment (6-mer frequency, TF over GST control); in the test with HSF1, 5.05 fold enrichment (6-mer frequency, TF over GST control); with SPIC, 1.35 fold enrichment (6-mer frequency, TF over GST control); with ELF4, 1.51 fold enrichment (6-mer frequency, TF over GST control); with ELK4 it was 1.46 fold enrichment (6-mer frequency, TF over GST control). The binding signal with ETV2 was 1.27 fold enrichment (6-mer frequency, TF over GST control); in the test with ELF3, 1.35 fold enrichment (6-mer frequency, TF over GST control); with CRX, 2.28 fold enrichment (6-mer frequency, TF over GST control); in the test with ETV1 it was 1.47 fold enrichment (6-mer frequency, TF over GST control).

Consider TATTAA, for which the binding signal is 1.14 fold enrichment (6-mer frequency, TF over GST control) in the test with FEV; 1.13 fold enrichment (6-mer frequency, TF over GST control) with ETV5; 1.82 fold enrichment (6-mer frequency, TF over GST control) with HSF1; 1.12 fold enrichment (6-mer frequency, TF over GST control) in the test with SPIC; 1.16 fold enrichment (6-mer frequency, TF over GST control) with ELF4; 1.02 fold enrichment (6-mer frequency, TF over GST control) with ELK4. The binding signal was 1.09 fold enrichment (6-mer frequency, TF over GST control) with ETV2; 1.06 fold enrichment (6-mer frequency, TF over GST control) with ELF3; 2.83 fold enrichment (6-mer frequency, TF over GST control) with CRX; 1.14 fold enrichment (6-mer frequency, TF over GST control) with ETV1.

Turning to TTGTCT, the binding signal is 1.24 fold enrichment (6-mer frequency, TF over GST control) with FEV; 1.29 fold enrichment (6-mer frequency, TF over GST control) with ETV5; 1.14 fold enrichment (6-mer frequency, TF over GST control) in the test with HSF1; 1.3 fold enrichment (6-mer frequency, TF over GST control) with SPIC; 1.18 fold enrichment (6-mer frequency, TF over GST control) in the test with ELF4; 1.22 fold enrichment (6-mer frequency, TF over GST control) with ELK4. Besides, the binding signal is 1.27 fold enrichment (6-mer frequency, TF over GST control) in the test with ETV2; 1.34 fold enrichment (6-mer frequency, TF over GST control) with ELF3; 1.15 fold enrichment (6-mer frequency, TF over GST control) with CRX; 1.2 fold enrichment (6-mer frequency, TF over GST control) with ETV1.

Turning to TACGCG, the binding signal is 1.11 fold enrichment (6-mer frequency, TF over GST control) in the test with FEV; 1.21 fold enrichment (6-mer frequency, TF over GST control) with ETV5; 1.17 fold enrichment (6-mer frequency, TF over GST control) with HSF1; 1.12 fold enrichment (6-mer frequency, TF over GST control) in the test with SPIC; 1.12 fold enrichment (6-mer frequency, TF over GST control) in the test with ELF4; 1.25 fold enrichment (6-mer frequency, TF over GST control) with ELK4. Moreover, the binding signal with ETV2 was 1.21 fold enrichment (6-mer frequency, TF over GST control); with ELF3, 1.19 fold enrichment (6-mer frequency, TF over GST control); with CRX, 1.24 fold enrichment (6-mer frequency, TF over GST control); in the test with ETV1, 1.23 fold enrichment (6-mer frequency, TF over GST control).

Consider CTTAAT, for which the binding signal with FEV was 1.23 fold enrichment (6-mer frequency, TF over GST control); in the test with ETV5 it was 1.27 fold enrichment (6-mer frequency, TF over GST control); with HSF1 it was 2.31 fold enrichment (6-mer frequency, TF over GST control); in the test with SPIC, 1.32 fold enrichment (6-mer frequency, TF over GST control); in the test with ELF4 it was 1.33 fold enrichment (6-mer frequency, TF over GST control); in the test with ELK4 it was 1.22 fold enrichment (6-mer frequency, TF over GST control). The binding signal in the test with ETV2 is 1.25 fold enrichment (6-mer frequency, TF over GST control); with ELF3 it was 1.35 fold enrichment (6-mer frequency, TF over GST control); in the test with CRX, 3.69 fold enrichment (6-mer frequency, TF over GST control); with ETV1, 1.29 fold enrichment (6-mer frequency, TF over GST control).
